# According to PubChem BioAssay (Tox21):
# Inconclusive results are not listed. Active and inactive are the calls of the source. Calls follow the shape of the dose curve; as a rule, active = well fitted inhibition curve with a large enough effect in the signal ratio in the repeat runs (not every such curve was filed as active); inconclusive = weak or mixed curves, or effect the other way; inactive = no such curve, though single readings can be large or run the other way; the % refers to the signal ratio.
# Target: Glucocorticoid receptor (Homo sapiens) (UniProt P04150)
# Sequence (P04150 whole entry, looked up): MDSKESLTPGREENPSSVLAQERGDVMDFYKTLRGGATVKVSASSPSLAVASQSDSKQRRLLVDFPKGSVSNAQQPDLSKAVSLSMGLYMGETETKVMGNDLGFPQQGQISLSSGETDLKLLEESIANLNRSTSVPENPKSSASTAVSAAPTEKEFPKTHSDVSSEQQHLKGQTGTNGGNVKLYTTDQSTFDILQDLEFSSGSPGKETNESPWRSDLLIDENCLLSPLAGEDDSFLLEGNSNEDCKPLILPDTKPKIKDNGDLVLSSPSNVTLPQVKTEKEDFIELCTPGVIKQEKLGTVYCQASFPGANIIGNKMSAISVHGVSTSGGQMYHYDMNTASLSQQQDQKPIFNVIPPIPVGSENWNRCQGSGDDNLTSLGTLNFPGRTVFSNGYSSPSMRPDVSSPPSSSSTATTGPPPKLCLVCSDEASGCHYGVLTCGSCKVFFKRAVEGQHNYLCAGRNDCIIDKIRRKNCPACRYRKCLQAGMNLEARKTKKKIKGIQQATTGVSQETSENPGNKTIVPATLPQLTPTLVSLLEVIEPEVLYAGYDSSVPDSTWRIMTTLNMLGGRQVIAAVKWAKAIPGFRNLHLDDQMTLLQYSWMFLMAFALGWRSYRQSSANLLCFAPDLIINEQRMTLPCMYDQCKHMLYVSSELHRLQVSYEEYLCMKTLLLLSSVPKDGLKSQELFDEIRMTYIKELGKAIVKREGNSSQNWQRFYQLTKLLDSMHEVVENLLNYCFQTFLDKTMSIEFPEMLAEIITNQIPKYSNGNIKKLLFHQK
# Experiment: qHTS assay to identify small molecule antagonists of the glucocorticoid receptor (GR) signaling pathway (AID 720692)
# Conditions: GR-bla HeLa, beta-lactamase FRET ratio, dexamethasone-stimulated, 18 h; series mostly up to 58.5 µM; activity change, negative = inhibition: at the top concentration
# Description: U.S. Tox21 Program National Center for Advancing Translational Sciences [NCATS] NIH Chemical Genomics Center [NCGC] U.S. Environmental Protection Agency [EPA] National Institutes of Environmental Health Sciences [NIEHS] National Toxicology Program [NTP] U.S. Food and Drug Administration [FDA] Tox21 Assay Overview: The Glucocorticoid receptor (GR) is one of the members of the nuclear receptor family of ligand-dependent transcription factors. GR plays a critical role in carbohydrate, protein and lipid metabolisms and programmed cell death. CellSensor GR-bla HeLa cell line (Invitrogen) contains a beta-lactamase reporter gene under the control of the glucocorticoid response element stably integrated into HeLa cells, a cervical cancer cell line that expresses glucocorticoid receptor. The activation of the reporter gene under culture conditions can be detected by fluorescence intensity. This cell line has been used to screen the Tox21 10K compound library and to identify the compounds that inhibit the GR signaling.
# Tox21 Assay Protocol Summary: The GR-bla HeLa cells were dispensed at 1500 cells/5 ul/well in 1536-well black wall/clear bottom plates using a Multidrop Combi (ThermoFisher Scientific, Waltham, MA) dispenser. After the assay plates were incubated at a 37 C/5% CO2 incubator for 4 hours, 23 nL of compounds dissolved in DMSO, positive controls or DMSO only was transferred to the assay plate by a pintool station (Kalypsys, San Diego, CA), followed by addition of 1 uL of dexamethasone (5 nM, final concentration in the well). The plates were incubated at 37 C for 18 hours. After 1 uL of LiveBLAzerTM B/G FRET substrate was added using a Flying Reagent Dispenser (Aurora Discovery, San Diego, CA), the plates were incubated at room temperature for 2 hours, and fluorescence intensity was measured by an Envision plate reader (PerkinElmer, Shelton, CT).
# % is scaled to controls: 0 for no effect and ±100 for the full control effect; potency is read from the fitted curve at half-maximal effect.
Compound,"activity change, negative = inhibition",Potency
CC(Cc1ccc(OCC(=O)O)cc1)NCC(O)c1csc(C(F)(F)F)n1 (stereo not given),-12.9% (inactive),
Cc1c([N+](=O)[O-])c(C)c([N+](=O)[O-])c(C(C)(C)C)c1[N+](=O)[O-],-5.73% (inactive),
CC(Cl)CCl (stereo not given),18.8% (inactive),
COCCC#N,-4.2% (inactive),
CNC(C)(C)Cc1ccccc1,-0.79% [at 27 µM] (inactive),
O=[N+]([O-])C(Br)Br,5.7% (inactive),
COC(=O)c1cc(Oc2ccc(Cl)cc2Cl)ccc1[N+](=O)[O-],-9.44% (inactive),
O=NN(CCO)CCO,-0.823% (inactive),
COP(=S)(OC)Oc1nc(Cl)c(Cl)cc1Cl,13.8% (inactive),
CCO/N=C(\CC)C1=C(O)CC(c2c(C)cc(C)cc2C)CC1=O (stereo not given),-17.2% (inactive),
Clc1cc(Cl)c(-c2cc(Cl)c(Cl)cc2Cl)cc1Cl,-12.1% (inactive),
CCN(CC)Cc1nccn1-c1ccc([N+](=O)[O-])cc1C(=O)c1ccccc1Cl,-36.4% (inactive),
CNC(=O)/C=C(\C)OP(=O)(OC)OC,3.35% (inactive),
CC(C)Br,-11.7% (inactive),
CCC(C)Nc1c([N+](=O)[O-])cc(C(C)(C)C)cc1[N+](=O)[O-] (stereo not given),-12.6% (inactive),
CO/N=C(/C1=NOCCO1)c1ccccc1Oc1ncnc(Oc2ccccc2Cl)c1F,-0.0518% (inactive),
CCOC(=O)Cc1ccccc1,-1.8% (inactive),
S=C=Nc1ccccc1,-0.658% [at 78.9 µM] (inactive),
N#Cc1c[nH]cc1-c1cccc2c1OC(F)(F)O2,,9.77 µM (active)
Clc1ccc(C2(Cn3cncn3)OCCO2)c(Cl)c1,,inactive

Compound,"activity change, negative = inhibition",Potency
CCNc1nc(NC(C)C(C)C)nc(SC)n1 (stereo not given),2.02% (inactive),
Cc1ccc2cc3c(ccc4ccccc43)c3c2c1CC3,-13% (inactive),
CCOP(=O)(OCC)Oc1nc(Cl)c(Cl)cc1Cl,,27.4 µM (active)
O=P(Cl)(Cl)Cl,0.371% [at 78.9 µM] (inactive),
Nc1ccc(N=Nc2ccccc2)cc1,,54.9 µM (active)
Oc1cccc(Cl)c1Cl,3.66% [at 78.9 µM] (inactive),
CCC1COC(Cn2cncn2)(c2ccc(Cl)cc2Cl)O1 (stereo not given),20.9% (inactive),
CCCCC/C=C\C/C=C\C/C=C\C/C=C\CCCC(=O)NCC(=O)O,22.5% [at 7.04 µM] (inactive),
c1cc[n+]2c(c1)-c1cccc[n+]1CC2,8.27% (inactive),
CCN(CC)C(=O)N[C@@H]1C=C2c3cccc4[nH]cc(c34)C[C@@H]2N(C)C1,12.7% (inactive),
CCOC(=O)CCN(SN(C)C(=O)Oc1cccc2c1OC(C)(C)C2)C(C)C,18.8% (inactive),
CCC1(CC)C(=O)N=C(O)NC1=O,3.24% (inactive),
CCOP(=O)(Sc1ccccc1)Sc1ccccc1,19.6% (inactive),
CC(C)N(C(=O)CCl)c1ccccc1,,24.5 µM (active)
Cc1cnc2c(C(=O)O)c(Cl)ccc2c1,-0.0655% (inactive),
COc1ccc2c3c1O[C@H]1[C@H](O)CC[C@H]4[C@@H](C2)N(C)CC[C@@]341,1.17% (inactive),
Nc1cc(Cl)ccc1Cl,9.36% (inactive),
O=c1c2ccccc2c(=O)c2c1cc(Cl)c1[nH]c3c([nH]c12)c(Cl)cc1c(=O)c2ccccc2c(=O)c13,-2.75% (inactive),
Oc1cc(Cl)cc(Cl)c1,18.1% [at 78.9 µM] (inactive),
ClC1(Cl)C2(Cl)C3(Cl)C4(Cl)C(Cl)(Cl)C5(Cl)C3(Cl)C1(Cl)C5(Cl)C24Cl (stereo not given),-1.9% (inactive),
